Data on 17 molecules can be found in PMC12136788.

First the molecules themselves.
B1: chr12:39618871:39619093:-|CDS|ENSG00000173208|unk|total|mutant (ssRNA)
RNA: GGGAGUUCUACAGUCCGACGAUCUAUUAUGAUGUUCUCCCAAUCUGUGGCUCACUUGUAUUCCAAUCUGACCAAACCUAUUUCCGAUGUAAUGCUGACCUCCUAUACACUCAUUCAAACUGCUACAUCCAGAGGAGCAAGCCCCAACAGAGGAUUGAGCAUCA
B2: chr8:17753977:17754079:-|CDS|ENSG00000129422|unk|FALSE|bound_elsewhere (ssRNA)
RNA: GGGAGUUCUACAGUCCGACGAUCAAAAAAGCAGAAAUUCUAAUUAACAAGACACAUAAGCAGCAGUUUAAUAAACUCAUUACUAGCCAGGCUGUGCAUGUUACAACUCAUUCUAAAAAUGCUUCACACAGGGUUCCAAGAACACAACAGAGGAUUGAGCAUCA
B3: chr1:152032676:152032810:-|CDS|ENSG00000163191|unk|FALSE|unique (ssRNA)
RNA: GGGAGUUCUACAGUCCGACGAUCGGACCCUGGUGUCCUUGACCGCAUGAUGAAGAAACUGGACACCAACAGUGAUGGUCAGCUAGAUUUCUCAGAAUUUCUUAAUCUGAUUGGUGGCCUAGCUAUGGCUUGCCAUGACUCCUUCAACAGAGGAUUGAGCAUCA
B4: chr2:27041412:27041530:+|3pUTR|ENSG00000119777|msi1_unk|total|mutant (ssRNA)
RNA: GGGAGUUCUACAGUCCGACGAUCACUUCAAAAUGCCCAGCCUGCCCCAAAUGCCUCUAAGCCCCUCCCUGUCCCCUCCCUUGCCGUCCUACUUCUUCCAACUUUCCAUUCCCCAUCAUGCUGGGGGUCUUGGUCACAAGGCUCCAACAGAGGAUUGAGCAUCA
B5: chr11:49981574:49982501:-|CDS|ENSG00000221954|control|control|control (ssRNA)
RNA: GGGAGUUCUACAGUCCGACGAUCGAACAAUAGCUUGGAGGGGAGGUGUAAAGCCCUCUCCACCUGUAUUUCUCACAUCAUAGUAGUUGUCUUAUUCUUUGUGCCCUGUAUAUUUGUGUAUCUGCGCUCAGUGACCACUCUGCCCAACAGAGGAUUGAGCAUCA
B6: ENSG00000070961:be:win_4501|3pUTR|ENSG00000070961|bound_else_gene|NA|bound_elsewhere_windowed (ssRNA)
RNA: GGGAGUUCUACAGUCCGACGAUCCCUUUUGUUCAGAAUUUAGUAGAUUGUUUAAUGCAGGACAUCAACUACAUAAUGAAAGAUGCUUGAAAUGCUUUUGUUAUUUCAGGCAAAUCAAAUUAAAUCAGACUAUCAAACUACAAGCAACAGAGGAUUGAGCAUCA
B7: chr15:83017406:83017507:-|3pUTR|ENSG00000064726|msi1|total|mutant (ssRNA)
RNA: GGGAGUUCUACAGUCCGACGAUCGGCCUAAUAAAAUGCCCAAGAAAAUAUUCAGUGCAUUUACCGAGAAGGAUAUUUUGCCGCCGUACCGUAAUGUGUUAUGCCGUACAGUUUUAAAGCUAUAAAUGGAAUUUUGUGUAAAUUCAACAGAGGAUUGAGCAUCA
B8: chr15:34980028:34980129:-|3pUTR|ENSG00000198146|msi1|total|mutant (ssRNA)
RNA: GGGAGUUCUACAGUCCGACGAUCGGUUCUGUUAUUUAAGCCUGUUCUAAGUUUGAUCAAAUGGCAAUGACCCGGUCCCGUUUCCGUUUUUAUUUUUGCAGGAGUCUAUUGCUAAAGAAUUUUAUUUUGAUGCUUGUUAAAUUUCAACAGAGGAUUGAGCAUCA
B9: chr15:83017406:83017507:-|3pUTR|ENSG00000064726|msi1|FALSE|unique (ssRNA)
RNA: B7 RNA with C63U, C64A, C80U, C81A, C83U, C84A, C88U, C89A, C103U, C104A
B10: chr7:157269180:157269282:+|3pUTR|ENSG00000009335|unk|FALSE|unique (ssRNA)
RNA: GGGAGUUCUACAGUCCGACGAUCAUUUUAGGUUGUUUUAUGUUGAAUGUUCUAUAUCUUAUUAGUUAAUUUGUAUAUUUUAUUAGUAUUUUGGAAAUAGCAUAUCUGAGACUGAAGAGAAAUUGACAAUUCACUUAUUUGUGGCAACAGAGGAUUGAGCAUCA
B11: ENSG00000114744:stop:overlap|stop_codon|ENSG00000114744|stop_codon|NA|stop_codon (ssRNA)
RNA: GGGAGUUCUACAGUCCGACGAUCAACAAGCAUUGGAAGAGAUGAAGACAAAUCACUGUAGGAGAGUUGUUCGCAACAUCAAGUAGUACCAGUUUUAAGGUUUUAAUUCAUUUGAAUCACUUAUGAAUUGAUGAUAUACAGCAACAACAGAGGAUUGAGCAUCA
B12: chr11:35231809:35232301:+|3pUTR|ENSG00000026508|msi1|FALSE|unique (ssRNA)
RNA: GGGAGUUCUACAGUCCGACGAUCACAACACCAAGAAUUGAUUUUGUAGCCAACAUUCAUUCAAUACUGUUAUAUCAGAGGAGUAGGAGAGAGGAAACAUUUGACUUAUCUGGAAAAGCAAAAUGUACUUAAGAAUAAGAAUAACAACAGAGGAUUGAGCAUCA
B13: chr12:39553730:39553837:-|3pUTR|ENSG00000173208|unk|FALSE|unique (ssRNA)
RNA: GGGAGUUCUACAGUCCGACGAUCGAAGUAUGUUAAGCUAAGCACAGAGAAAAAAAGGCAGCAAGACAUGUUUUAUAAGAUUUUAGCAUUAAGGAAGUAUAUGAUCUGACUUUUCAGAAGAAAAUAAACAAAUGCAUUAUGUAACAACAGAGGAUUGAGCAUCA
B14: chr10:11920118:11920232:-|3pUTR|ENSG00000151461|unk|total|mutant (ssRNA)
RNA: GGGAGUUCUACAGUCCGACGAUCGCCGUAUAUUCCGUCGGAGAGCACAUCUGUAUGCGACAACUUGAUUACAUCUUUUUUUCCCGCUAUUUUGCAUUUUUUCUUUUACCAUGUUUCAGUUUCUGCAUGCCGAUUUAAAUAAAACAACAGAGGAUUGAGCAUCA
B15: chr10:11920118:11920232:-|3pUTR|ENSG00000151461|unk|FALSE|unique (ssRNA)
RNA: B14 RNA with C25U, C26A, C34U, C35A, C83U, C84A, C129U, C130A
B16: ENSG00000070961:be:win_5801|3pUTR|ENSG00000070961|bound_else_gene|NA|bound_elsewhere_windowed (ssRNA)
RNA: GGGAGUUCUACAGUCCGACGAUCGAAAAGGGAAAUGUUUUCAGUUUUCUUUUUUAUUUUGGUUAUGCUUAAAUAUGAAUGUAAUUACCAAAAGAUUUAGAAGUGCAUGUGCUUUGGAGGAUUUGUAUUGAGCUUUUACAGUAUCAACAGAGGAUUGAGCAUCA
B17: chr15:34980028:34980129:-|3pUTR|ENSG00000198146|msi1|FALSE|unique (ssRNA)
RNA: B8 RNA with C71U, C72A, C77U, C78A, C83U, C84A

Where a chain is given by its changes, count along the chain named. Over roughly 5,800 sequences, “enrichment r” has its median near 0.54; the highest 2% begin near 16. This is one part of a sample in which the highest values are shown more often than they occur.

For the assay, the target named is MSI1 full-length (mouse, UniProt Q61474 1-362). Kind of assay: nsRBNS (natural sequence RNA bind-n-seq); RBNS binding buffer (assumed for nsRBNS): 25 mM Tris pH 7.5, 150 mM KCl, 3 mM MgCl2, 0.01% Triton X-100, 500 ug/ml BSA, 20 U/ml SUPERase-In, 4 C; UNK is unkempt and MSI1 is Musashi-1; names of the RNAs are library labels; protein concentration not given here; high values mean tight binding.
Sequence of MSI1 full-length (Q61474 whole entry): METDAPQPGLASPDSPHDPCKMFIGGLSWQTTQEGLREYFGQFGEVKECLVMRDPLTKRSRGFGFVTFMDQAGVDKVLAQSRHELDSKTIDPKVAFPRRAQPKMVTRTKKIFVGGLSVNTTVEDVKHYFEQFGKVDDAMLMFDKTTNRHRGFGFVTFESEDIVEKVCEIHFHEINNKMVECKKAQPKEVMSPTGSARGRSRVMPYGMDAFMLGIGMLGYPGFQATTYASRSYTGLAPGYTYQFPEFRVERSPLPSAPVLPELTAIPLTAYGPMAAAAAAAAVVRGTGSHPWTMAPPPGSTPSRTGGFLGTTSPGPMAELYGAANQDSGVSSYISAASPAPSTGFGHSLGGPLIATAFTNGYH
B1 showed a binding signal of 0.621 enrichment R.

The molecule B2 came in with a binding signal of 2.45 enrichment R.

As for B3, the binding signal turned out to be 0.264 enrichment R.

B4 registered a binding signal of 0.832 enrichment R.

As for B5, the binding signal stood at 2.83 enrichment R.

In turn, B6 gave a binding signal of 0.644 enrichment R.

Molecule B7 gave a binding signal of 0.489 enrichment R.

The molecule B8 came in with a binding signal of 0.774 enrichment R.

With B9, the binding signal came out at 44.9 enrichment R.

The molecule B10 registered a binding signal of 12.7 enrichment R.

The molecule B11 displayed a binding signal of 16.3 enrichment R.

Molecule B12 gave a binding signal of 0.807 enrichment R.

For the molecule B13, the binding signal came to 2.43 enrichment R.

B14 showed a binding signal of 0.709 enrichment R.

Turning to B15, the binding signal was found to be 23.3 enrichment R.

The molecule B16 gave a binding signal of 1.05 enrichment R.

B17 had a binding signal of 77.2 enrichment R.
